Drawing on the supplement of paper PMC6555819, this text covers PBM binding z-score for 40 sequences.

This experiment relates to VDR:RXRa (NR concentration 270 nM, RXRa partner concentration 90 nM). The experiment is described as follows: PBM binding z-score (relative to random genomic background probes); higher = stronger binding; sequences stand for … in GC…GCGATTGACAGCGTAGAATGAAGG
On the procedure:
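Protein-binding microarray (Agilent 4x180K custom design, double-stranded 60-nt probes: 5' GC cap, 34-nt variable region, 24-nt constant primer region; full probe sequence given). Purified or IVT nuclear receptor:RXRα heterodimers (3:1 NR:RXRα, mostly 270:90 nM) or homodimers were incubated for 1 h in PBS with 2% milk and no ligand, then detected with Alexa488 antibodies. Fluorescence from o1-orientation probes (~5 replicates averaged) was converted to z-scores against 500 random hg19 background probes. Variable regions are seed direct-repeat (DR0–DR5) sites, all their single-nucleotide variants and half-site ablations.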
The sequence TCTCAAAGTTCAAAGGTAACGTAAGTATCCACAC displayed a PBM binding z-score of 4.93.

On to ATCTCTAGGTAAAAGTTCCGTGAATCCCGAGGAT, for which the PBM binding z-score is -0.0559.

In the case of CAAACTAGGTCAAACGTCAAAGTCGAGCCAACCA, the PBM binding z-score is 2.41.

With TCTTTTAGATCAGCAGGTTAAGAAAGCTGGCCAA, the PBM binding z-score is 0.691.

TCTTGTAGATCATTAGAGGTTAAGAAAGTGCGCT gave a PBM binding z-score of 2.09.

Turning to GCAGACAGGTGAAACGCAGGTAAGTCAGGGTGGC, the PBM binding z-score is -0.562.

In the case of CAAACTAGGTCAATGGTCAAAGTCGAGCCAACCA, the PBM binding z-score amounted to 1.67.

The sequence CGAACTAGGTCATCCAGGAAAGTGAATACATTGA displayed a PBM binding z-score of 2.24.

For CCTGCTAGGTGAATGGTCAGCTAAAGCAGCTCGC, the PBM binding z-score was -0.699.

For the sequence TCTCGGAGGACACGAAAGGTCAGAGGTCGACATC, the PBM binding z-score was 4.52.

Sequence CCTAGCAGCCCAGGGTCACTCAAGCATTTCGCTT gave a PBM binding z-score of 2.44.

AATACAGGGTCATCCTAGGCCAGAGTACGCACAG returned a PBM binding z-score of 5.38.

As to CCTACTGGGCCATCAGGGCATTGATATCAACGTT, the PBM binding z-score is -0.589.

TTACCAAGGTGAAGGTTGTTGATCCCTCTGTAGA: the PBM binding z-score amounted to 0.381.

Sequence CGAATTAGGTCATCCAGGACAGTGAATACATTGA returned a PBM binding z-score of 5.04.

In the case of TCTCGGAGGACACGAAGGTCCGAGCTTTCCAGAG, the PBM binding z-score came out at 0.0624.

CGAACTAGGTCATCCAGGATAGTGAATACATTGA had a PBM binding z-score of 3.02.

As to CGTCCAAGGACATAGGAGGTCAGTGAAGACAGAT, the PBM binding z-score came out at 2.2.

In the case of CGAACTAGGTCATTCACAGGACAGTGAATAGTAA, the PBM binding z-score turned out to be 2.53.

CGTCCAAGGTCAAACGTCAGTGAAGAGATGACGG registered a PBM binding z-score of 4.37.

On to CCTCCTAGGTCATGGTCAGCTAATCTACAGTATG, for which the PBM binding z-score was found to be 1.93.

GCTAGTTGGTCAGTAAACGGTCACACACCGGTCG displayed a PBM binding z-score of -0.0437.

For the sequence CGAACGAGGGCATGAGTTGATAGCGAATGCCGAT, the PBM binding z-score stood at 1.21.

The sequence GTACCAAGGTGAAAAGGTCGTTGATGAGTAGGCG gave a PBM binding z-score of 2.59.

As to CTCGAAAGGTCGATTGAGGTGAGTATACGGATAA, the PBM binding z-score was found to be 3.76.

In turn, GCGACTGGGGCAAAGCAGCTTACCATAAGGTTGG displayed a PBM binding z-score of -0.87.

ATCTCTAGGTAAAGATAGTTCAGTGCATGCAAAT displayed a PBM binding z-score of 0.777.

CTACCAAGGTAAACAAGGTCGTTGATTACTATTC showed a PBM binding z-score of 4.73.

Regarding GCAGCTAGGTCAACTGATGGTCAGCTAAAGCTCG, the PBM binding z-score turned out to be 1.19.

Regarding TAGCCTAGGCCATTCAGGGGCCAGTATAGAAAGC, the PBM binding z-score was -0.423.

CCGACTGGGGCAAAGGTTACCATTCTCAGTACGA came in with a PBM binding z-score of 1.43.

With TCTATTAGTTGAGTAGGGCAACCGAAACAGCGGA, the PBM binding z-score is -0.07.

In turn, TCGAGTAGGTTACCAATGGGTCATTCAGCTTTCT came in with a PBM binding z-score of 1.85.

TCGAGTAGGTTACCAATGGGGCATTAAGCTTTCT displayed a PBM binding z-score of 0.0667.

With AGTCAAAGTTCACTAGCTAACGTAAGATTCAGCT, the PBM binding z-score came to 3.66.

In turn, CCAGACAGGTGAACGGTAACTCAGTCTGGTACGC had a PBM binding z-score of -0.205.

Sequence TAGCCTAGTTCATGGGCCAGTATACCACGCGAAC showed a PBM binding z-score of 0.685.

As for CCGACTGGGGCAAGGTTACCATGACGCACAGCCA, the PBM binding z-score is -0.0991.

Sequence ACAATGAGGTTATACGTAGATCAGGGAAGAAAGT had a PBM binding z-score of 1.5.

TCATATAAGTAAATGCTAGGTGAAAGTCCGATCT returned a PBM binding z-score of 0.889.
